# Test results reported in article PMC13494018.
# Biological target: CD276, Q5ZPR3
# Sequence (Q5ZPR3 whole entry): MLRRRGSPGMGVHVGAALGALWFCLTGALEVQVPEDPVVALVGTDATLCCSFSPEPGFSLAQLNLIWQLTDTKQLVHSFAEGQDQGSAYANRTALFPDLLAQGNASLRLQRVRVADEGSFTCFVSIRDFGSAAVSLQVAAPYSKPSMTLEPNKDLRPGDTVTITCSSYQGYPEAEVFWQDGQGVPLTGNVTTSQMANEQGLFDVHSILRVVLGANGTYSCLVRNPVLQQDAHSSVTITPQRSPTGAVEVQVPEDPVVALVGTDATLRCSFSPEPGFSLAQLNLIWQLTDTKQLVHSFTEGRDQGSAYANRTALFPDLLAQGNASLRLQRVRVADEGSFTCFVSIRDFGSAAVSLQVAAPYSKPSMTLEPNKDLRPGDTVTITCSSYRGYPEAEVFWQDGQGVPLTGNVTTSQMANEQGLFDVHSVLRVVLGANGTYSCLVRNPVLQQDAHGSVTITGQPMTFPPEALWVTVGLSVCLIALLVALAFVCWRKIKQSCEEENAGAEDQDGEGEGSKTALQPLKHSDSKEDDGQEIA
row,Binder,binding in a display sort
1,design_616_e8336982-fa4d-4d7c-b06f-9007953e1994_1400_dldesign_0_cycle1_af2pred (protein) AAAAVAIADKTIAALARQARRLAEEAIRDPDPERARRLVESAEELVRVAEDIAEAMGASPEAKEAVRRAREEVERAREVVER,not found (inactive)
2,design_616_e8336982-fa4d-4d7c-b06f-9007953e1994_528_dldesign_0_cycle1_af2pred (protein) SLLEAALAELRARFEAAKTATPAEAAALVRAAQGTLLTAAAQAGAPLEAMAAVSRVLGAAAETAATAPPEERAAALDAALAEVAALLA,not found (inactive)
3,design_616_e8336982-fa4d-4d7c-b06f-9007953e1994_1142_dldesign_0_cycle1_af2pred (protein) SAKAEAAKKEYEKAKKAAEEAKKVAKAAGDEAGAAAAKALEKSAENALRNGNLEMVKQVKEIAEAEKEIAEKKLK,not found (inactive)
4,design_616_e8336982-fa4d-4d7c-b06f-9007953e1994_1040_dldesign_0_cycle1_af2pred (protein) MEEVLREVERQAESVEKLAQAVIDLAQNDPEAQAKAKELAEKAREARERALEEPETAEEQLKRLQELFEEARRLAAETSRRAIAAA,not found (inactive)
5,design_616_e8336982-fa4d-4d7c-b06f-9007953e1994_1415_dldesign_0_cycle1_af2pred (protein) AAAALAAAVAAAKEIAADLSPEDQAIVVTAAVLAVTGAGLGQAIELARAHPAISAAIMGAAARAQAAVLAAA,not found (inactive)
6,design_616_e8336982-fa4d-4d7c-b06f-9007953e1994_1846_dldesign_0_cycle1_af2pred (protein) AQAEKEAAAAKAKRLLDQLKEFGALAVTAAAASAQQGQAYLAMARQLAANAKEEAKKTGEEGKELAAQAEATLAAAEAGVAAALAAA,not found (inactive)
7,design_616_e8336982-fa4d-4d7c-b06f-9007953e1994_1883_dldesign_0_cycle1_af2pred (protein) NAEVAKLLGQIIDELQAAQAAAAAGDLKAAAKEAQKAAEAAGKIGDPEKGKELAAGAKADPSKAVEYARQALSIASAAAIKIAA,not found (inactive)
8,design_616_e8336982-fa4d-4d7c-b06f-9007953e1994_1398_dldesign_0_cycle1_af2pred (protein) PREEVERLEREVREARKRAEAATTVEQAGEAALEALEAEARARRLAEELRARGGDEELAERAERVAEEARAVFLFAAGKAIELAKA,not found (inactive)
9,design_616_e8336982-fa4d-4d7c-b06f-9007953e1994_1719_dldesign_0_cycle1_af2pred (protein) AEAAGKAAAAAIELSREMLRIAREAGNEEVIAIAQRATAAFNQAMLDKKAGIERLKEVAKEAEELPEGKPVAELVKKAIKAFEA,not found (inactive)
10,design_616_e8336982-fa4d-4d7c-b06f-9007953e1994_1969_dldesign_0_cycle1_af2pred (protein) GEEEKEKKKERFEEILKKAIEGKATKEEIEQAALDGVAYDGGEAVLALLKAYAEAKDPEVRKYLAQALALAARLTAAKLRA,not found (inactive)
11,design_616_e8336982-fa4d-4d7c-b06f-9007953e1994_1403_dldesign_0_cycle1_af2pred (protein) GAARAAELQGKADYLLAKSYADAALKSPDPEKAAELLKKAKEYAERALEDPVGAPYGEKALKYIEEVEKAL,not found (inactive)
12,design_616_e8336982-fa4d-4d7c-b06f-9007953e1994_543_dldesign_0_cycle1_af2pred (protein) MEEAIAELNKAFAALNAAARTTDAATAQENAKKAIEYAKAAAKAAGEAMAPAAKGIIEQAKEVAAAKAALAA,not found (inactive)
13,design_616_e8336982-fa4d-4d7c-b06f-9007953e1994_719_dldesign_0_cycle1_af2pred (protein) PTPVEVAEAAAQATIKTAKRQVEEAKRLLKEGKAEEALRLAESAIQNAEIAKDLAENNPEKKEELKKQAEEVKKEAEEVKEEAEKKL,not found (inactive)
14,design_616_e8336982-fa4d-4d7c-b06f-9007953e1994_1901_dldesign_0_cycle1_af2pred (protein) AAAARAAAAALAAEAIAAAAAAVAADPAAAAIIHAQAERARGGDAATAVRAAQAAGVLAAVLAGDEALAAAVTRRAAALLAA,not found (inactive)
15,design_616_e8336982-fa4d-4d7c-b06f-9007953e1994_1745_dldesign_0_cycle1_af2pred (protein) APLEAVAKEAAEIAAKELPEASLEDALLVAEALLNPEKAKEYFAEVKKRLSPEDAARLFQTVGKAFSQLSLKLQAALAA,not found (inactive)
16,design_616_e8336982-fa4d-4d7c-b06f-9007953e1994_1845_dldesign_0_cycle1_af2pred (protein) MEEEERKKKREKAEELLAKAKEHIEAAAKQGALGDGLKFATEVVREATELDPELGEEVAKRVQQLLAEQSRQAIA,not found (inactive)
17,design_616_e8336982-fa4d-4d7c-b06f-9007953e1994_787_dldesign_0_cycle1_af2pred (protein) VAAAISAATSTAVELLRAAAGATPEQRAEAHALAAEVNRAAVAAAADPSALPATRAELERARARLEAVRAALA,not found (inactive)
18,design_616_e8336982-fa4d-4d7c-b06f-9007953e1994_1780_dldesign_0_cycle1_af2pred (protein) MASLAQGVINMVRSLAELAIKASPEEAAKLAAEAADIAIAGGEQFGAETAEEAAKILEEAAKAKPEVAPYAERVKKKLKEL,not found (inactive)
19,design_616_e8336982-fa4d-4d7c-b06f-9007953e1994_392_dldesign_0_cycle1_af2pred (protein) AEAYQKALATAEKLLAQGQAGLADPSNAEALEKGAQGYFLLAALYPEKREEYVAKGEALYKKAEEARAAQAA,not found (inactive)

row,Binder,binding in a display sort
1,design_616_e8336982-fa4d-4d7c-b06f-9007953e1994_1205_dldesign_0_cycle1_af2pred (protein) DQAQAKAVAIKTVEGMLKKMKQLKEEAEKNAADPSIAIPKAEAIKQLAEVSMAILKAAGLDQETIDKYEKEAKALKEAAEKAAKKAKE,not found (inactive)
2,design_616_e8336982-fa4d-4d7c-b06f-9007953e1994_502_dldesign_0_cycle1_af2pred (protein) MTPEQLAAMERSVARIAEAGARAPTEEEFESAMTAALALAESFGRKAGAPELATARAREIVAKYRARRLA,not found (inactive)
3,design_616_e8336982-fa4d-4d7c-b06f-9007953e1994_767_dldesign_0_cycle1_af2pred (protein) AAAREAAVEAAKKQLEELKKKAEELLAYLKANPAASPEEKQKVLEESTKIISQASELAEAYPEVAEQAREAMSAAAKAAILAQKLL,not found (inactive)
4,design_616_e8336982-fa4d-4d7c-b06f-9007953e1994_1581_dldesign_0_cycle1_af2pred (protein) EEARREELARKAEEKAEEIAKRLAKEGKSVEEIVEEAERYAKELLRPESEEVREEAAGRAANAAVRAYAKVSLELSA,not found (inactive)
5,design_616_e8336982-fa4d-4d7c-b06f-9007953e1994_1495_dldesign_0_cycle1_af2pred (protein) SEAELAKKFEEGLKKVEEAKKYAKKVEAKDPEKGKKLKELAGEAANAVLRGYAIPEKAEEEWAKVEKIYEEAKKIAA,not found (inactive)
6,design_616_e8336982-fa4d-4d7c-b06f-9007953e1994_1297_dldesign_0_cycle1_af2pred (protein) DPTAEAAARSAEARALRERGAAAGPEAAAVAEAAALAAQRANYYYLISYGDPSAAEAAAKAAEAEAEARELRAELEKLLAEAE,not found (inactive)
7,design_616_e8336982-fa4d-4d7c-b06f-9007953e1994_824_dldesign_0_cycle1_af2pred (protein) DDLERGRELAEEVARVIREGTPEEAKRAIEEAAERLAELSAGAALLAGSLMVREAAKVPGGEELTAHIRAELLRVLRAKIAAA,not found (inactive)
8,design_616_e8336982-fa4d-4d7c-b06f-9007953e1994_1282_dldesign_0_cycle1_af2pred (protein) AAALEVTRRTIFAMADHAYKSENLETAKAIMKTLGQIAVAAGEEVLKEAREYIEKLAKESTEEKAKALLEGFEEGVAEAKA,not found (inactive)
9,design_616_e8336982-fa4d-4d7c-b06f-9007953e1994_1055_dldesign_0_cycle1_af2pred (protein) GAAEEARKKAEEALKKIEELKEKAKADPANAGAYALEAVKTAAEASRALREADPALEEEIDRLRQAAAEAIRAALATQTA,not found (inactive)
10,design_616_e8336982-fa4d-4d7c-b06f-9007953e1994_756_dldesign_0_cycle1_af2pred (protein) SQAALDAAYNSAKAFAESAKRAAEKGDVQAAEAAYKSAKLAAESAKVIGAAAGEEAKKVAEKAEKIAEEAKKLVEKLKKEA,not found (inactive)
11,design_616_e8336982-fa4d-4d7c-b06f-9007953e1994_1227_dldesign_0_cycle1_af2pred (protein) SSGAQLVTTAGAVILAQVPPAAHPYVEAATAAGVAEGVEAFLSGLQEARKALSPEDAAVLLAATTAGLAAGAKAVIA,not found (inactive)
12,design_616_e8336982-fa4d-4d7c-b06f-9007953e1994_1848_dldesign_0_cycle1_af2pred (protein) GMAEKEKEYEEKLKEYKAKAKEAAKLTVEDPEAGAKKFKEIIEKAAKDFPERAKEIEEELLKVYREALAAAARAAIAAARA,not found (inactive)
13,design_616_e8336982-fa4d-4d7c-b06f-9007953e1994_1283_dldesign_0_cycle1_af2pred (protein) AAAAAAAAAARAALRAELLALAEEGAKKVLAGEISLGEAVKAIMEAGAADPEAANEAAAYLIRTVMQATQAA,not found (inactive)
14,design_616_e8336982-fa4d-4d7c-b06f-9007953e1994_1084_dldesign_0_cycle1_af2pred (protein) MTVDERLWETTEKLVELIEQVAASAPAFPKEGAIRTIKGLAANAKLAAEAALKAGASPEVTKAAAEKVEKAAKAALAKVE,not found (inactive)
15,design_616_e8336982-fa4d-4d7c-b06f-9007953e1994_632_dldesign_0_cycle1_af2pred (protein) AAADTEKFKKATEHALKAVELAKEGKLEEAEKEAKKAEEEAKKIKDPVTKAGALALAKAARQVIESKAKE,not found (inactive)
16,design_616_e8336982-fa4d-4d7c-b06f-9007953e1994_606_dldesign_0_cycle1_af2pred (protein) SPLAQAQADLLRRTLAALRRSVERAEELAREDPEAGAARLRALAQSAEVVLEAARGLAAQDPALGAETVAAAREVLERAREAEERAR,binds (active)
17,design_616_e8336982-fa4d-4d7c-b06f-9007953e1994_396_dldesign_0_cycle1_af2pred (protein) GMAELLAELREAEARTTALELMFQAGKNIHPGVAAQGLEAARRLRELAERVADAISPEERARYLAAAERTEELAA,not found (inactive)
18,design_616_e8336982-fa4d-4d7c-b06f-9007953e1994_692_dldesign_0_cycle1_af2pred (protein) MSEAERLAARGLALARHAALLVGLAVGPEEARRLYAAVAAAAADPAALIEVTTEVLELAKEKAALVPQALTTAREALELLTRARELA,not found (inactive)
19,design_616_e8336982-fa4d-4d7c-b06f-9007953e1994_576_dldesign_0_cycle1_af2pred (protein) SPALELTKRVAEAMAAQARRAAEEDPALGRAQFENALQIAKQFNPEQGALFRAILEATRAEVEAALAAAA,not found (inactive)
